Most compounds without a hit are left out; they make up all but 8.6% or so of the library.
Marburg entry: inhibitors of Marburg virus binding or entry into cells; Marburg virus pseudotype entry/binding inhibition, cell-based; Potency, µM (titrated, usually from 49.2 µM), for the others: at the top dose activity change, negative = inhibition, most hits filed as inhibitors; 18,000 compounds, 6.5% hits
LASV entry inh: inhibitors of Lassa virus binding or entry into cells; Lassa virus pseudotyped entry inhibition, cell-based qHTS; Potency, µM (doses to about 49.2 µM), inactives show at the top dose activity change, negative = inhibition, actives largely listed as inhibitors; 18,000 compounds, 4.1% hits; AID 720533
* = called active by the depositor; ? = inconclusive; . = no result shown; ! = not confirmed by another sample; [ ] = remark or other dose. Calls follow the shape of the full dose curve; tested in HEK293 cells. % is scaled to controls: 0 for no effect and ±100 for the full control effect; potency is read from the fitted curve at half-maximal effect.

SMILES | Marburg entry | LASV entry inh
CC1OC(OCC2OC(Oc3cc(O)c4c(c3)OC(c3ccc(O)cc3)CC4=O)C(O)C(O)C2O)C(O)C(O)C1O (stereo not drawn) | 0.2% | -4.9%
COc1cc2c(cc1OC)[C@@H]1O[C@](CCCCN3C(=O)c4ccccc4C3=O)(C2)OC2=C1C(=O)OC1(CCCCC1)C2 | 28.0%[8.59 µM] | -13.0%[8.59 µM]
COC(=O)CC=C1c2ccccc2[C@@H](NC(=O)OC)[C@@H]1C | 20.0%[8.59 µM] | -21.5%[8.59 µM]
C=CC[C@@H]1C=C[C@H](ON=C2c3cc(OC)ccc3O[C@H](c3cccc(OC)c3)[C@@H]2O)[C@H](CO)O1 | -4.8%[8.59 µM] | -3.8%[8.59 µM]
CCC(=O)O[C@H]1[C@@H](N2CCCCC2)C[C@H]2[C@@H]3CC[C@H]4C[C@H](OC(C)=O)[C@@H](N5CCCCC5)C[C@]4(C)[C@H]3CC[C@@]21C | 3.55µM* | ?
CN[C@@H]1C[C@@]2(C)O[C@@H]([C@@H]1OC)n1c3ccccc3c3c4c(c5c6ccccc6n2c5c31)C(=O)NC4 | ? | 1µM*
COC(=O)[C@@H]1CCCN1C(=O)c1c(OC)cc(=O)n2c1CCN(Cc1ccc3c(c1)OCCO3)CC2 | 0.2% | -2.3%
CCC(Oc1ccc(Cl)cc1)C(=O)OC1CC2CCC(C1)N2C (stereo not drawn) | 6.31µM* | ?
O=[N+]([O-])c1cccc(C2=N[C@@H](Cc3ccccc3)CO2)c1 | -2.9% | 14.3%
CCCCN(CCCC)CCCOC(=O)c1ccc(N)cc1 | 22.4µM*! | ?
CCN1C(=S)NC(c2cccs2)C(C(=O)OC)=C1C (stereo not drawn) | 38.4%[8.59 µM] | -24.3%[8.59 µM]
COc1ccc2c(c1)O[C@H](c1ccc3c(c1)OCO3)[C@@H](OC(=O)NS(=O)(=O)c1ccc(F)cc1)C2=O | 8.3% | 2.7%
CC(=O)O[C@H]1C2[C@@H](OC(=O)Cc3ccccc3)[C@@H](C)C[C@]2(OC(C)=O)C(=O)/C(C)=C/[C@@H]2[C@H](CC[C@@]13CO3)C2(C)C (stereo partly drawn) | ? | -28.0%
CN1CCN(C2CN(Cc3ccccc3)S(=O)(=O)C2)CC1 (stereo not drawn) | 20.9% | 12.9%
CCC[C@@]1(CCc2ccccc2)CC(O)=C([C@H](CC)c2cccc(NS(=O)(=O)c3ccc(C(F)(F)F)cn3)c2)C(=O)O1 | -27.5% | -2.7%
CC1=C2[C@H](O)[C@H]([C@@H](C)C(=O)NCCC(C)C)CC[C@@]2(C)C=CC1=O | 23.2%[8.59 µM] | 6.0%[8.59 µM]
CC(=O)c1ccc(OCc2cn(CC(=O)c3ccc(O)cc3)nn2)c(F)c1 | 6.9% | -21.3%
CC[C@H](C)[C@@H]1O[C@]2(CC[C@@H]1C)C[C@H]1C[C@H](CC=C(C)[C@@H](O[C@@H]3C[C@H](OC)[C@H](O[C@@H]4C[C@H](OC)[C@H](O)[C@H](C)O4)[C@H](C)O3)[C@@H](C)C=CC=C3CO[C@@H]4[C@@H](O)C(C)=C[C@@H](C(=O)O1)[C@]34O)O2 | ? | -17.3%[17.8 µM]
CN(C)c1ccc(C(=C2C=CC(=[N+](C)C)C=C2)c2ccc(N(C)C)cc2)cc1 | 1.41µM* | 1.78µM*
CC[C@H](C)[C@@H](NC(=O)O[C@@H]1C(=O)c2ccc(OC)cc2O[C@H]1c1cccc(C(F)(F)F)c1)C(=O)OC | 3.4% | -2.5%
OCC(O)CS (stereo not drawn) | 17.3% | -8.9%
CCCCCCCCCCCC[N+](C)(C)Cc1ccccc1 | 20µM* | 14.1µM*
C[C@@H]1[C@@H]2Cc3ccc(O)cc3[C@@]1(C)CCN2CC1CC1 | -13.6% | -8.7%
COc1cccc(C(=O)NCc2nc(-c3cccc(NC(=O)c4ccoc4C)c3)oc2C)c1OC | ? | 17.8µM*
CO[C@H]1[C@H](NC(=O)c2ccco2)c2ccccc2C12CCN(Cc1cc(Cl)ccc1O)CC2 | ? | -28.3%
SMILES | Marburg entry | LASV entry inh
CCCN1CCCC(c2ccc(Nc3nc(Nc4cc(F)ccc4C(N)=O)c4cc[nH]c4n3)c(OC)c2)C1 (stereo not drawn) | 7.91µM* | ?
COc1ccccc1CNC(=O)c1cnn(-c2nccc(-c3cccs3)n2)c1C | -6.8% | -9.8%
CC(CN1c2ccccc2Sc2ccc(S(=O)(=O)N(C)C)cc21)N(C)C (stereo not drawn) | ? | -4.7%
CCC1(c2ccc(O)cc2)NC(=O)N(C)C1=O (stereo not drawn) | 1.9% | -7.0%
Oc1cccc(-c2nc(-c3ccccc3)[nH]c2-c2ccncc2)c1 | 7.91µM* | .
CCc1cn([C@H]2C[C@H](O)[C@@H](CO)O2)c(=O)[nH]c1=O | -8.9% | 4.8%
NC(=O)NCC(N)C(=O)O (stereo not drawn) | 9.3% | 4.7%
C1=C(CN2CCOCC2)COc2c1cccc2OC[C@@H]1CNCCO1 | ? | -6.1%
COc1ccc2c(c1)O[C@@H](c1ccc3c(c1)OCO3)[C@H](OC(=O)NS(=O)(=O)c1ccc(F)cc1)C2=O | 19.0% | -0.1%
COc1cc(CN2CCN(CCCSc3cc(C(C)(C)C)c(O)c(C(C)(C)C)c3)CC2)cc(OC)c1OC | 2.82µM* | 20µM*
C[C@H]1[C@H]2Cc3ccc(O)cc3[C@]1(C)CCN2CCc1ccccc1 | 17.8µM* | 31.6µM*
C=C[C@@]1(C)CC[C@H](O)[C@H]2C(=O)CCC[C@@H]21 | 2.4% | -3.2%
COc1ccc(/C=C\C(=O)Nc2ccccc2C(=O)O)cc1OC | 39.8µM* | 20µM*
C=C/C(=C/C(=O)C[C@H](C)C[C@@H](C)CC[C@H](O)[C@H](C)C(=O)C[C@@H](O)[C@H](C)[C@@H](C)OC(=O)C[C@@H](O)C1=C(C)C(=O)OC1=O)CC | 2.51µM* | 2µM*
CN(C)CC[C@@H](c1ccccc1)c1ccccn1 | -2.3%[17.8 µM] | -13.2%[17.8 µM]
CCC1CN(Cc2cn[nH]c2-c2ccccc2)Cc2cc(OC)ccc2O1 (stereo not drawn) | 6.8% | -1.2%
O=C1c2ccccc2C(=O)N1CCCC[C@]12Cc3ccccc3[C@H](O1)c1c(c3ccccc3oc1=O)O2 | -29.2%[8.59 µM] | -5.0%[8.59 µM]
CN(C)CCC(c1ccc(Br)cc1)c1ccccn1 (stereo not drawn) | 10µM* | -4.7%
CCCCNc1c(C(=O)OCC)c(C)nc2c1cnn2CC | 7.94µM*! | 25.1µM*!
C[C@H]1NCc2cc(-c3ccc4c(=O)c(C(=O)O)cn(C5CC5)c4c3OC(F)F)ccc21 | -11.7% | -13.2%
COc1cc(=O)n2c(c1C(=O)NC(C)c1ccco1)CCN(C(=O)c1cccc(C)c1C)CC2 (stereo not drawn) | -1.5% | -5.2%
C=C1C(=O)OC2C=C(C)CCC=C(C)CCC12 (stereo not drawn) | -18.9% | -14.6%
O=C(O)Cc1ccccc1Oc1ccc(Cl)cc1Cl | 1.8% | -14.6%
COc1cc(OC)c2ccc(=O)oc2c1C(CCN1CCOCC1)c1ccc2c(c1)OCO2 (stereo not drawn) | ? | -26.4%
COc1ccccc1CNc1cc(-c2cccc(NS(C)(=O)=O)c2)ncn1 | 2.6% | -7.0%
CN(C(=O)Cc1ccccc1)[C@H](CN1CCCC1)c1ccccc1 | ? | -1.8%
COc1ccc([C@H]2C[C@@H](n3cc(-c4ccc(F)cc4)nn3)[C@H](O)CN2C(=O)C2CCCCC2)cc1 | -17.9% | -18.5%
Nc1ccc2cc3ccc(N)cc3nc2c1 | 10µM* | 25.1µM*
CC12CCC3c4ccc(OCc5ccccc5)cc4CCC3C1CC(O)C2O (stereo not drawn) | 8.4% | -16.1%

Compound activity as filed in PubChem.
